Sampled rows, rich in hits. Any-hit rate of the full collection: about 2.4%.
C diff HTS = C. difficile growth inhibition; Clostridium difficile clinical isolate growth, OD600, 24 h; active compounds read low; growth activity, negative = inhibition, % at 16 µg/mL (by protocol); hit rate 0.25% among 86,000; AID 1259249;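 active means mean growth activity at or below -80% and every replicate also at or below -80%; inconclusive means mean at or below -80% but some replicate above -80%; inactive means mean growth activity above -80%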;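 further: 0% = DMSO wells and -100% = levofloxacin 16 µg/mL wells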
Pf Dd2 growth = P. falciparum Dd2 growth inhibition. AID 1159554. hit rate 2.3% among 94,000. activity change, % at 10 µM. SYBR Green, 72 h; active compounds read low; in the data active means activity change below about -80%; inconclusive means no clear call, values can overlap the other calls
* = called active by the depositor; ? = inconclusive; . = no result given; ! = a repeat was not active.

SMILES	C diff HTS	Pf Dd2 growth
COCC(=O)N1CC[C@@H]2[C@H]1c1cc(-c3ccccc3)ccc1N(C)[C@H]2CO	-4	-6
CCCNC(=O)[C@H]1[C@H](CO)[C@H]2Cn3c(ccc(-c4ccncc4)c3=O)[C@@H]1N2C(=O)CC1CC1	0	-4
C[C@@H]1CN([C@H](C)CO)C(=O)c2cc(NC(=O)Nc3ccc(C(F)(F)F)cc3)ccc2O[C@@H](C)CCCCO[C@H]1CN(C)Cc1ccccc1	42	-87*
COc1cccc(C#Cc2ccc([C@@H]3[C@@H](CO)N4C(=O)CN(C(C)=O)C[C@@H]34)cc2)c1	-18	8
O=C(C1CCCC1)N1CC[C@@H]2[C@H](CO)Nc3ccc(C#Cc4ccc(F)cc4)cc3[C@@H]21	-9	-67
C[C@H]1CN([C@@H](C)CO)S(=O)(=O)c2ccc(-c3ccccc3)cc2O[C@H]1CN(C)C(=O)Nc1ccccc1F	.	-81*
O=C(C[C@H]1CC[C@H]2[C@@H](COC[C@@H](O)CN2S(=O)(=O)c2ccccc2F)O1)NCc1ccccc1F	0	-34
C[C@H](CO)N1C[C@H](C)[C@@H](CN(C)Cc2ccccc2F)Oc2cc(C3=CCCC3)ccc2S1(=O)=O	14	-19
C[C@@H]1CN([C@H](C)CO)C(=O)c2cc(NC(=O)Nc3cccc4ccccc34)ccc2O[C@@H](C)CCCCO[C@@H]1CN(C)C(=O)C1CCCCC1	0	-91*
CC(C)C#Cc1cnc2c(c1)C(=O)N([C@@H](C)CO)C[C@@H](C)[C@@H](CN(C)C(=O)c1cccnc1)O2	1	55
CCCN1[C@@H]2Cn3c(ccc(-c4ccccc4)c3=O)[C@H]1[C@@H](C(=O)N1CCCCC1)[C@@H]2CO	0	.
COc1ccc(CN(C)C[C@H]2Oc3ccc(NS(=O)(=O)c4ccc(C)cc4)cc3C(=O)N([C@H](C)CO)C[C@H]2C)cc1	3	24
COc1ccc(S(=O)(=O)Nc2cccc3c2O[C@H](CN(C)Cc2ccc(-c4ccccc4)cc2)[C@@H](C)CN([C@H](C)CO)C3=O)cc1	5	-91*
COc1ccc(S(=O)(=O)N(C)C[C@@H]2Oc3c(NC(=O)c4cc(C)nn4C)cccc3C(=O)N([C@@H](C)CO)C[C@@H]2C)cc1	7	15
C[C@H](CO)N1C[C@H](C)[C@@H](CN(C)C(=O)Nc2ccc(C(F)(F)F)cc2)OCCCC[C@H](C)Oc2ccc(NC(=O)Cc3ccccc3)cc2C1=O	-2	-85*
COCC(=O)Nc1ccc2c(c1)[C@@H]1C[C@@H](CC(=O)N3CCc4ccccc4C3)O[C@@H](CO)[C@@H]1O2	0	-32
C[C@@H]1CN([C@@H](C)CO)C(=O)c2cccc(NC(=O)Nc3ccccc3)c2O[C@H]1CN(C)Cc1ccc(C(=O)Nc2ccccc2N)cc1	-2	-87*
COCC(=O)N1CCC2(CC1)CN(Cc1cccc(OC)c1)[C@@H](CO)c1[nH]c3cc(OC)ccc3c12	3	-92*
C[C@@H]1CN([C@H](C)CO)C(=O)c2c(c3ccccc3n2C)-c2ccccc2CO[C@H]1CN(C)Cc1ccccc1C(F)(F)F	30	-63
C[C@H]1CCCCO[C@H](CN(C)S(=O)(=O)c2ccc(Cl)cc2)[C@@H](C)CN([C@@H](C)CO)C(=O)c2cc(NC(=O)Cc3ccccc3)ccc2O1	8	-81*
C[C@H]1CN([C@@H](C)CO)C(=O)c2cc(NS(=O)(=O)c3cccs3)ccc2O[C@@H]1CN(C)Cc1ccncc1	-4	28
COc1ccc(S(=O)(=O)N(C)C[C@H]2OCCCC[C@@H](C)Oc3ccc(N(C)C)cc3C(=O)N([C@H](C)CO)C[C@@H]2C)cc1	-2	-83*!
COc1ccc2c3c([nH]c2c1)[C@H](CO)N(C)CC31CCN(S(=O)(=O)c2cccc(F)c2)CC1	7	-60
CCCNC(=O)Nc1ccc2c(c1)C(=O)N(C)C[C@@H](OC)[C@H](C)CN(C(=O)C1CCOCC1)[C@@H](C)CO2	.	-87*
CCCNC[C@@H]1[C@@H](c2ccc(C3=CCCCC3)cc2)[C@@H](CO)N1C(=O)C1CCC1	9	-73
SMILES	C diff HTS	Pf Dd2 growth
C[C@@H]1CCCCO[C@H](CN(C)S(=O)(=O)c2ccc(F)cc2)[C@@H](C)CN([C@@H](C)CO)C(=O)c2cc(NC(=O)Nc3ccc(C(F)(F)F)cc3)ccc2O1	.	-85*
COc1ccc(S(=O)(=O)N(C)C[C@H]2Oc3c(NS(=O)(=O)c4ccccc4)cccc3C(=O)N([C@H](C)CO)C[C@H]2C)cc1	-13	1
CO[C@@H]1CN(C)C(=O)c2cc(NC(=O)c3cnccn3)ccc2OC[C@H](C)N(C(=O)C2CC2)C[C@@H]1C	1	-10
COc1ccccc1C#Cc1ccc2c(c1)O[C@H](CN(C)Cc1ccccc1)[C@H](C)CN([C@@H](C)CO)S2(=O)=O	13	-72
COc1cccc(S(=O)(=O)N2CC3(CN(C(=O)Nc4cccc(F)c4)[C@@H](CO)c4[nH]c5cc(OC)ccc5c43)C2)c1	-1	-49
COc1ccc2c3c(n(C)c2c1)[C@@H](CO)N(Cc1ccc2c(c1)OCO2)CC31CCN(C)CC1	-3	-32
COc1ccc(CN(C)C[C@H]2OCCCC[C@H](C)Oc3ccc(NS(=O)(=O)c4cccs4)cc3C(=O)N([C@@H](C)CO)C[C@@H]2C)cc1	4	-14
CC(C)C#Cc1cnc2c(c1)C(=O)N([C@@H](C)CO)C[C@H](C)[C@@H](CN(C)C(=O)Nc1cccc(F)c1)O2	-22	-54
C[C@H](CO)N1C[C@H](C)[C@H](CN(C)Cc2ccc(C(=O)Nc3ccccc3N)cc2)Oc2c(NC(=O)c3ccc(-c4nccs4)cc3)cccc2C1=O	-5	-90*
C[C@@H]1CN([C@@H](C)CO)C(=O)c2cc(NC(=O)Nc3cccc4ccccc34)ccc2O[C@@H](C)CCCCO[C@@H]1CN(C)S(=O)(=O)c1ccc(F)cc1	0	-83*
C[C@H](CO)N1C[C@H](C)[C@@H](CN(C)S(=O)(=O)c2ccc(Cl)cc2)OCCCC[C@H](C)Oc2ccc(NC(=O)Cc3ccccc3)cc2C1=O	6	-41
CC(=O)N[C@H]1CC[C@@H](CCNC(=O)C2CCC2)O[C@@H]1CO	-1	2
C[C@@H]1CN([C@H](C)CO)S(=O)(=O)c2ccc(C#Cc3ccncc3)cc2O[C@@H]1CN(C)C(=O)C1CC1	.	-25
CO[C@H]1CN(C)C(=O)c2cc(NC(=O)Nc3c(C)noc3C)ccc2OC[C@H](C)N(CC2CC2)C[C@H]1C	.	8
CCC(=O)N1[C@H](CO)[C@H](c2ccc(C3=CCCCC3)cc2)[C@H]1CNCC1CCC1	10	-85*
CN(C)c1ccc2c(c1)[C@H]1C[C@H](CC(=O)NCC3CC3)O[C@H](CO)[C@H]1O2	-9	-4
C[C@@H]1CCCCO[C@H](CN(C)S(=O)(=O)c2ccc(F)cc2)[C@H](C)CN([C@H](C)CO)C(=O)c2cc(NC(=O)C3CCCCC3)ccc2O1	-5	-79

Compound activity: PubChem BioAssay, Broad Institute
